{"source": "PubChem BioAssay AID1963576", "about": "(National Center for Advancing Translational Sciences (NCATS), 2024)", "note": "The whole screen tested about 46,000 compounds, of which about 60 (0.1%) were called active. Inconclusive results (about 3%) are left out. This is one part of a sample in which actives are shown more often than they occur. A number with no mark means an inactive call. Calls follow the shape of the dose curve; as a rule, active = well fitted inhibition curve with a large enough effect; inconclusive = small, poorly fitted or top-dose-only effect; inactive = no such curve, though single readings can be large or run the other way. Potency is read from the fitted curve at half-maximal effect."}
{"assay": "Primary qHTS assay for Inhibitors of ovarian cancer metastasis using an organotypic tumor microenvironment (TME) model; also: nearly all actives have a fitted effect of over 65% in size;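 as to Potency: count of GFP cancer cells still attached after washing and fixation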.", "details": "SKOV3ip1-GFP adhesion/invasion on 3D omental model, fluorescence; series mostly up to 45.8 µM; activity change, negative = inhibition: at the top concentration", "description": "PI: Ernst Lengyel MD., Ph.D. Department of Obstetrics and Gynecology, Section of Gynecologic Oncology University of Chicago Medicine, Chicago, Illinois. The tumor microenvironment (TME) is a key determinant of metastatic efficiency. We performed a quantitative high-throughput screen (qHTS) of diverse medicinal chemistry tractable scaffolds (44,420 compounds) and pharmacologically active small molecules (386 compounds) using a layered organotypic, robust assay representing the ovarian cancer metastatic TME. This 3D model contains primary human mesothelial cells, fibroblasts, and extracellular matrix, to which fluorescently labeled ovarian cancer cells are added. Initially, 100 compounds inhibiting ovarian cancer adhesion/invasion to the 3D model in a dose-dependent manner were identified. Of those, eight compounds were confirmed active in five high-grade serous ovarian cancer cell lines and were further validated in secondary in vitro and in vivo biological assays. […] Specifically, NCGC00117362 and PP-121 inhibited ovarian cancer adhesion, invasion, and proliferation, whereas milciclib inhibited ovarian cancer invasion and proliferation. […] To evaluate the clinical potential of NCGC00117362, structure - activity relationship studies were performed. […] The three compounds identified have promise as therapeutics for prevention and treatment of ovarian cancer metastasis.\nPROTOCOL TABLE (as described by Inglese J, Shamu CE and Guy RK. 2007) SEQUENCE No. (e.g., 1, 2, 3, etc.); […] (e.g., Cells, Incubation, Reagent, etc.); VALUE; DESCRIPTION. 1; Cells; 4 uL; primary human omental fibroblast, black, clear bottom, low base, 1536-well Aurora assay plate. 2; Incubation; 48 hr; 37C. 3; Cells; 3 uL; 1,200 SKOV3ip1-GFP cells. 4; Compounds; 23nL; acoustic dispenser. 5; Incubation; 2 hr; room temperature. 6; Incubation; 16 hr; 37C. 7; Wash; 5 uL; 1x PBS. 8; Fixing; 5 uL; 4% paraformaldehyde (PFA). 9; Incubation; 15 min; room temperature 10; Wash, 5 uL; 1x PBS. 11; Detection; Fluorescence, excitation filter 488 nm, emission filter 509 nm. NOTES (numbers refer to Sequence numbers above) 1. For the 1,536-well format, 40 primary human omental fibroblasts and 400 mesothelial cells were seeded with 0.02 µg fibronectin and 0.02 µg collagen type I in 4 µL of growth media (2.3 mm2; Supplementary Fig. S1A). 2. Assay plates were incubated for 48 hours at 37 C. 3. After incubation, 1,200 SKOV3ip1-GFP were seeded in 3 µL of serum-free media (growth media minus FBS) on top of primary human omental cells. 4. Compounds or controls were added to each well immediately after the addition of the cancer cells. Compounds were screened in four doses (0.36-46 µmol/L), and the plates contained the positive control (Tomatine) in eight doses (0.035-75 µmol/L) and DMSO (equal volume controls) 5 - 6. The plates were incubated at room temperature for 2 hours and then at 37 degrees C for 16 hours. 7 - 10. Following incubation, the media were aspirated and each well washed with PBS (5 µL) and then fixed with 4% paraformaldehyde (PFA; 5 µL). After 15 minutes, the PFA solution was aspirated, PBS (5 µL) was added. 11. The number of GFP-labeled cells analyzed using a fluorescent cytometer TTP LabTech Acumen eX3 using 488 nm excitation filter and 509 nm emission filter. Data was normalized to the DMSO treated for negative and Tomatine treated wells for positive control. REFERENCES: Inglese J, Shamu CE and Guy RK, Reporting data from high throughput screening of small molecule libraries, Nature Chemical Biology, 2007, 3(8): 438-441. doi.org/10.1038/nchembio0807-438. Yasgar A, Shinn P, Jadhav A, Auld DS, Michael S, Zheng W, Austin CP, Inglese J and Simeonov A, Compound Management for Quantitative High-Throughput Screening. J. Assoc. Lab. Auto., 2008, 13: 79-89. doi: 10.1016/j.jala.2007.12.004.", "units": {"activity change, negative = inhibition": "%"}}
{"smiles": "O=C(Cn1nc(Cc2cccnc2)c2ccccc2c1=O)N1CCN(c2ccccc2F)CC1", "activity change, negative = inhibition": -1.53}
{"smiles": "N#Cc1nc(/C=C/c2ccc(F)cc2)oc1NCc1ccc(F)cc1", "outcome": "inactive"}
{"smiles": "CCCCN(C)S(=O)(=O)c1ccc(C(=O)Nc2sc3c(c2C(N)=O)CC(C)(C)NC3(C)C)cc1", "outcome": "inactive"}
{"smiles": "CCc1nccn1S(=O)(=O)c1cc(Br)ccc1Br", "activity change, negative = inhibition": 9.09}
{"smiles": "Cc1ccc(CSc2oc(-c3cccs3)nc2S(=O)(=O)c2ccc(C)cc2)cc1", "activity change, negative = inhibition": 2.23}
{"smiles": "COc1ccc(C2CC(=O)Nc3c2c(=O)nc2c(C)cccn32)cc1OC", "note": "(stereo not given)", "activity change, negative = inhibition": 12.3}
{"smiles": "COc1ccc(-c2[nH]c3c(c2-c2c(-n4cccc4)n(C)c(=O)n(C)c2=O)c(=O)n(C)c(=O)n3C)cc1", "activity change, negative = inhibition": 6.37}
{"smiles": "CO[C@H]1O[C@@H]2O[C@@]3(C)CC[C@@H]4[C@@H](C)CC[C@@H]([C@H]1C)[C@@]24OO3", "activity change, negative = inhibition": -30.6}
{"smiles": "O=C(Cn1nc(C(F)(F)F)c2c1CCCC2)Nc1ccc(Cl)cc1", "activity change, negative = inhibition": 1.23}
{"smiles": "CCOC(=O)c1cc2c(=O)n3ccccc3nc2n(Cc2ccco2)c1=NC(=O)c1ccc(F)cc1", "activity change, negative = inhibition": 15.7}
{"smiles": "Cn1c(=O)c2c(n3c4ccccc4nc13)NC(=O)CC2c1cccc(Cl)c1", "note": "(stereo not given)", "activity change, negative = inhibition": -3.87}
{"smiles": "COc1ccccc1-c1cc2nc(C)c(CCC(=O)NC3CCCCC3)c(C)n2n1", "activity change, negative = inhibition": -9.62}
{"smiles": "Cc1ccc(C)c(N2CCN(C(=O)CCc3c(C)nc4c(c3C)c(=O)n(C)c(=O)n4C)CC2)c1", "activity change, negative = inhibition": -15.3}
{"smiles": "CCCN1CCN(CCCNC(=O)Cn2nc(CC)n3c(cc4occc43)c2=O)CC1", "activity change, negative = inhibition": 0.82}
{"smiles": "CC(C)Cn1c(=O)c2ccccc2n2c(CCC(=O)N3CCN(c4cccc(Cl)c4)CC3)nnc12", "outcome": "inactive"}
{"smiles": "COc1ccc(CCNCc2c(C(=O)O)c(C)n(Cc3cccc(C)c3)c2C)cc1OC", "activity change, negative = inhibition": -2.02}
{"smiles": "COc1ccc(NC(=O)C(=O)NCc2ccco2)cc1", "activity change, negative = inhibition": -4.16}
{"smiles": "COc1ccccc1-c1nnc(SCC(N)=O)o1", "activity change, negative = inhibition": -1.31}
{"smiles": "CNc1ccc(-c2nc(-c3ccco3)no2)cc1[N+](=O)[O-]", "outcome": "inactive"}
{"smiles": "Cn1c(SCC(=O)N2CCCc3ccccc32)ncc(C(=O)Nc2ccc(F)cc2)c1=O", "activity change, negative = inhibition": -22.2}
{"smiles": "O=C(CN1c2ccccc2S(=O)(=O)c2ccccc21)Nc1cccc(C(F)(F)F)c1", "outcome": "inactive"}
{"smiles": "Cc1ccc(C)c(Cn2c(C)c(CNCc3ccc(F)cc3)c(C(=O)O)c2C)c1", "outcome": "inactive"}
{"smiles": "CC=CC[C@@H](C)C(=O)[C@H]1C(=O)N[C@@H](C(C)C)C(=O)N(C)CC(=O)N(C)[C@@H](CC(C)C)C(=O)N[C@@H](C(C)C)C(=O)N(C)[C@@H](CC(C)C)C(=O)N[C@@H](C)C(=O)N[C@H](C)C(=O)N(C)[C@@H](CC(C)C)C(=O)N(C)[C@@H](CC(C)C)C(=O)N(C)[C@@H](C(C)C)C(=O)N1C", "activity change, negative = inhibition": -11.6}
{"smiles": "Cc1ccc(CNS(=O)(=O)c2ccc(C(=O)N(C)C)s2)cc1", "outcome": "inactive"}
{"smiles": "COc1ccc(-c2nc(CN3CCC(C(=O)NCCN(CC(C)C)CC(C)C)CC3)c(C)o2)cc1OC", "activity change, negative = inhibition": 3.13}
{"smiles": "CC(C)(C)C1CCc2c(sc(NC(=O)c3ccccc3F)c2C(=O)N2CCCCC2)C1", "note": "(stereo not given)", "activity change, negative = inhibition": 6.61}
{"smiles": "Cc1cc2nc(NC(=O)c3ccc(S(=O)(=O)N4CCOCC4)cc3)sc2cc1C", "activity change, negative = inhibition": -13.4}
{"smiles": "COc1cc(Cl)cn2c(-c3cccc(NC4CNC4)n3)cnc12", "activity change, negative = inhibition": 6.77}
{"smiles": "COc1cc(OC)cc(C(=O)Nc2cc3nn(-c4ccccc4)nc3cc2Cl)c1", "activity change, negative = inhibition": -12.1}
{"smiles": "COc1ccc(-c2cn3c(C)c(C(=O)Nc4cc(C)cc(C)c4)sc3n2)cc1", "Potency": "8.91 µM (active)"}
{"smiles": "Cc1ccc(-c2cc(N)n(Cc3cccc(Cl)c3)n2)cc1", "outcome": "inactive"}
{"smiles": "CCc1ccc(S(=O)(=O)c2nnn3c2nc(NCc2ccccc2OC)c2cc(Cl)ccc23)cc1", "activity change, negative = inhibition": 0.872}
{"smiles": "CC(=O)c1ccc(N2CCN(c3nc4c(S(=O)(=O)c5ccccc5)nnn4c4ccc(Cl)cc34)CC2)cc1", "activity change, negative = inhibition": -7.59}
{"smiles": "Cc1cccc(NC(=O)CN(c2ccc(C(C)C)cc2)S(=O)(=O)c2c(C)nn(C)c2C)c1C", "activity change, negative = inhibition": -7.12}
{"smiles": "COc1cccc(C(=O)NC(=O)Nc2ccc(-c3cc(C(F)(F)F)nn3-c3ccccc3)cc2)c1", "activity change, negative = inhibition": -6.28}
{"smiles": "O=[N+]([O-])c1cc(-c2nc(-c3ccccc3)no2)ccc1NCc1ccco1", "activity change, negative = inhibition": 6.86}
{"smiles": "CCOc1ccccc1NC(=O)Cn1c(=O)n(-c2cccc(C)c2)c(=O)c2c1c1cc(OC)ccc1n2C", "activity change, negative = inhibition": 6.79}
{"smiles": "Cc1ccccc1CNC(=O)c1ccc(NC(=O)N2CCCCc3ccccc32)cc1", "activity change, negative = inhibition": -3.35}
{"smiles": "CCCCNC(=O)C1CCCN(c2nnc(C)c3c(C)n(-c4ccc(Cl)cc4)nc23)C1", "note": "(stereo not given)", "activity change, negative = inhibition": 4.38}
{"smiles": "Cc1ccc(Nc2nc3ccccc3nc2-n2nc(C)cc2C)c(Cl)c1", "activity change, negative = inhibition": -10.1}
{"smiles": "CCOc1ccc(-c2nonc2NC(=O)c2oc3ccc(C)cc3c2C)cc1OCC", "activity change, negative = inhibition": -20.8}
{"smiles": "CCOc1ccc(NC(=O)c2c(NC(=O)Cc3ccccc3)sc3c2CCCCC3)cc1", "outcome": "inactive"}
{"smiles": "O=C(Nc1ccc(-c2nc3cc(NC(=O)c4ccccc4Cl)ccc3o2)cc1)c1ccccc1Cl", "activity change, negative = inhibition": -29.1}
{"smiles": "Cc1nnc(SCC(=O)NCc2ccccc2Cl)c2nn(-c3ccccc3)c(C)c12", "activity change, negative = inhibition": -12.7}
{"smiles": "O=C(CSc1cn(CC(=O)N2CCOCC2)c2ccccc12)Nc1ccccc1", "outcome": "inactive"}
{"smiles": "CCOC(=O)c1c(N)n(-c2cccc(C)c2C)c2nc3ccccc3nc12", "activity change, negative = inhibition": -16}
{"smiles": "CCOC(=O)c1c(NC(=O)c2cc(CC)on2)sc(C(C)=O)c1C", "activity change, negative = inhibition": 8.82}
{"smiles": "CO[C@H]1C[C@@H]2CC[C@@H](C)[C@@](O)(O2)C(=O)C(=O)N2CCCC[C@@H]2C(=O)O[C@H]([C@@H](C)C[C@@H]2CC[C@H](O)[C@H](OC)C2)CC(=O)[C@H](C)C=C(C)[C@@H](O)[C@@H](OC)C(=O)[C@H](C)C[C@H](C)C=CC=CC=C1C", "activity change, negative = inhibition": 33.7}
{"smiles": "CCc1ccccc1N1CC(c2nc3ccccc3n2CCCCOc2ccccc2)CC1=O", "note": "(stereo not given)", "outcome": "inactive"}
{"smiles": "Fc1ccc(-n2ncc3c(Nc4ccc(Oc5ccccc5)cc4)ncnc32)cc1", "outcome": "inactive"}
{"smiles": "CC(NC(=O)c1cc2c(=O)n3ccccc3nc2n(C(C)C)c1=N)c1ccccc1", "note": "(stereo not given)", "activity change, negative = inhibition": -15.9}
{"smiles": "COc1cc(Nc2nc(-c3ccc(OC)c(OC)c3)nc3ccccc23)cc(OC)c1", "Potency": "10 µM (active)"}
{"smiles": "CCCS(=O)(=O)c1ncc(Cl)c(C(=O)Nc2scc(-c3ccccc3)c2C(=O)OCC)n1", "activity change, negative = inhibition": 3.76}
{"smiles": "COc1ccc2c(C)c(CCC(=O)NCc3ccc(OC)c(OC)c3)c(=O)oc2c1", "activity change, negative = inhibition": -0.405}
{"smiles": "CC1=C(c2ccc(F)cc2)S(=O)(=O)N=C1N1CCC(C(=O)NCCc2ccccc2C)CC1", "activity change, negative = inhibition": -4.77}
